G9a block: inhibitors of human histone lysine methyltransferase G9a | G9a H3K9 monomethylation, AlphaScreen, 2 h | AID 504332 | Q96KQ7 | Potency, µM (top dose mostly 102 µM), for inactives: at the highest dose activity, negative = inhibition, usual class: inhibitors | 8.8% of 350,000 active; further: potency means the concentration at half of the fitted maximal effect; on the % scale 0 is the no-effect control and ±100 the full control effect; nearly all actives have a fitted effect of over 75% in size
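Readings reflect AlphaScreen signal from monomethyl-H3K9 antibody detection. HMT at 20 nM; substrate b-H3K9 500 nM; cofactor SAM 20 uM; 2 h RT reaction; compounds tested as titrations in qHTS with 15 min preincubation.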
PI5P4Ka inh: PI5P4K alpha (human) kinase inhibition; P48426; max response, %; 1.2% of 330,000 active; PI5P4Kalpha enzyme, ADP-Glo luminescence, 60 min; hits give low values; active means max response of -50% or lower; inconclusive means between -30% and -50%; inactive means -30% or higher; further: value at the top dose of about 77 µM; on the % scale 0 is the no-effect control and ±100 the full control effect
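ADP-Glo luminescence end-point after a 60 min room-temperature kinase reaction. PI5P4Kalpha and substrate in HEPES pH 7.4 buffer with EGTA, 0.1% CHAPS and 5% DMSO; ATP at 5 microM final.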
JMJD2A Tudor: JMJD2A Tudor domain (human) inhibition | AlphaScreen JMJD2A-Tudor / H3K4me3 peptide binding | Potency, µM (highest dose often 114 µM), without a hit: top-dose activity change, negative = inhibition, usual class: inhibitors | 4.4% of 390,000 active | AID 504339; further: potency means the concentration at half of the fitted maximal effect; on the % scale 0 is the no-effect control and ±100 the full control effect; nearly all actives have a fitted effect of over 50% in size
HP1b binding inh: HP1-beta chromodomain-methylated histone interaction inhibition; 0.56% of 390,000 active; Potency, µM (top dose mostly 114 µM), for inactives: top-dose activity change, negative = inhibition, most hits filed as inhibitors; AID 540317; AlphaScreen HP1-beta / biotin-H3K9me3 peptide binding; further: potency means the concentration at half of the fitted maximal effect; nearly all actives have a fitted effect of over 70% in size
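HP1-beta protein (50 nM final) preincubated 30 min at room temperature with biotinylated H3(1-18)K9me3 peptide (50 nM) in PBS pH 7.4, 0.01% Tween-20, then compound added for 30 min. AlphaScreen streptavidin donor/nickel chelate acceptor beads (10 ug/mL final), 30 min dark, luminescence read.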
PLK1 PBD inh: inhibitors of human PLK1 polo-box domain binding; P53350; Plk1 PBD binding of FITC phosphopeptide, fluorescence polarization; Potency, µM, inactives show max response, negative = inhibition, usual class: inhibitors; 2.8% of 360,000 active; AID 720504; further: potency means the concentration at half of the fitted maximal effect; series mostly up to about 57 µM; on the % scale 0 is the no-effect control and ±100 the full control effect; nearly all actives have a fitted effect of over 65% in size
BAZ2B inh: inhibitors of human BAZ2B bromodomain | AlphaScreen BAZ2B-H3K14Ac peptide displacement | 4.4% of 360,000 active | AID 504333 | Potency, µM (top dose mostly 114 µM), without a hit: at the highest dose activity change, negative = inhibition, most hits filed as inhibitors | Q9UIF8; further: potency means the concentration at half of the fitted maximal effect; on the % scale 0 is the no-effect control and ±100 the full control effect; nearly all actives have a fitted effect of over 60% in size
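Protein-peptide AlphaScreen: BAZ2B 50 nM, b-H3K14Ac 50 nM, 1x PBS pH 7.4 + 0.01% Tween-20. Preincubation 30 min RT; cpd 30 min RT (top 110 uM); beads 20 min RT, light-protected.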
Numbers without * were called inactive; ? = inconclusive; / = not tested or not shown; [ ] = remark or other dose. Only some compounds are listed: those with a hit (about 12% of all), similar ones and a draw of the others. Unless noted, the call rests on the fitted dose curve; in most records, active means well fitted curve in the direction sought with a large enough effect; inconclusive means small, poorly fitted or top-dose-only effect, or another doubt; inactive means no such curve, though single readings can be large; an effect the other way counts as inactive or inconclusive.

SMILES | G9a block | PI5P4Ka inh | JMJD2A Tudor | HP1b binding inh | PLK1 PBD inh | BAZ2B inh
CCOc1ccccc1NC(=O)COC(=O)C1CC(=O)N(c2c(C)cccc2C)C1 (stereo not drawn) | 56µM* | 0 | 1% | -21% | 0% | -27%
Cc1ccc(C(=O)NNC(=O)c2ccc3ccccc3c2)cc1 | / | 5 | -5% | 32% | 1% | /
COc1cccc(NS(=O)(=O)c2ccc3[nH]cc(C(=O)N(C)Cc4ccco4)c(=O)c3c2)c1 | -22% | / | ? | -22% | -9% | -37%
COC(=O)/C(=N/Nc1ccc(C)cc1)N1CCCc2ccccc21 | 45µM* | 1 | ? | -6% | 3% | ?
CC(=O)C1=C(O)C(=O)N(Cc2ccco2)C1c1ccc2c(c1)OCO2 (stereo not drawn) | 50µM* | / | -29% | 13% | -4% | -7%
CN1/C(=C\C(=S)NC(=O)c2ccccc2Cl)C(C)(C)c2ccccc21 | 35µM* | 2 | 25µM* | 25µM* | -14% | 11µM*
O=c1c(Cc2c(F)cccc2Cl)c(O)ccn1C1CCCCCC1 | -11% | 0 | -5% | 46% | -8% | ?
COc1ccccc1CNC(=O)c1cnc2sc(N3CCCCCC3)nn2c1=O | 6%[59 µM] | / | -22% | -29% | / | -9%
CCOC(=O)N1CCN(C(=O)c2cc3c(=O)n4ccccc4nc3s2)CC1 | 38% | -4 | -1% | 45% | 6% | -1%
COc1cc(NC(=O)c2ccc(F)cc2)c(OC)cc1NC(=O)CN1CCCCC1 | 50µM* | -6 | -19% | 16% | -11% | -18%
CN(C(=O)c1cccc(N2C(=O)C3CC=CCC3C2=O)c1)C1CCCCC1 (stereo not drawn) | 50µM* | / | -19% | 13% | -3% | -10%
N#C/C(=C/c1ccc(OCc2ccc(C(=O)O)cc2)c(Br)c1)c1cccc(F)c1 | -51% | -26 | 56µM* | 5% | ? | ?
Cc1cccc(N=C2NC(=O)/C(=C/C=C/c3ccco3)S2)c1 | 14µM* | -67* | 18µM* | ? | ? | 35µM*
COC(=O)c1nnn(-c2cccc(C)c2)c1N | 4%[59 µM] | / | 0% | 35% | / | -16%
CCc1ccc(NC(=O)CCc2c(C)nn(-c3ccc(N4CCCC4)nn3)c2C)cc1 | 14%[59 µM] | / | -27% | 31% | / | -39%
COc1cccc(N=Nc2ccc3cccnc3c2O)c1 | 7.1µM* | ? | 14µM* | ? | -19% | 13µM*
O=c1ccn(C2OC(COP(=O)(O)OC3C(CO)OC(n4ccc(=O)[nH]c4=O)C3O)C(O)C2O)c(=O)[nH]1 (stereo not drawn) | -5%[12.7 µM] | / | / | / | / | /
Cc1ccc(C(C)C)c(OCC(=O)Nc2ccc(N3CCN(S(C)(=O)=O)CC3)cc2)c1 | 10µM* | -5 | -6% | 26% | -5% | -13%
COc1ccc(-c2c(=O)n(OC)c3ccccc3[n+]2[O-])cc1OC | 32µM* | -5 | -22% | -10% | ? | -9%
Cn1c(=O)c2c(ncn2CC(=O)Nc2ccccc2)n(C)c1=O | 11%[12.7 µM] | 2 | -3% | 21% | 2% | 6%
COc1cc(/C=C/c2cc(C(=O)O)c3ccccc3n2)cc(OC)c1O | -6%[59 µM] | 3 | -8% | 32% | -6% | -36%
CCn1cc(C(=O)N(C)Cc2ccccc2)c(=O)c2cc(S(=O)(=O)N3CCc4ccccc4C3)ccc21 | -33%[59 µM] | / | -21% | 21% | / | /
O=C(CCN1CCOCC1)NNC(=S)NC(=O)c1ccccc1 | 11µM* | -3 | 18µM* | 28% | -3% | /
CCCC1(C)SC(NC(C)=O)=NN1C(C)=O (stereo not drawn) | -27% | -2 | -12% | 13% | -1% | 4%
N#CC1=C(N)Oc2c(ccc3ccccc23)C1c1cccs1 (stereo not drawn) | 7.1µM* | -22 | -30% | -5% | -27% | ?
SMILES | G9a block | PI5P4Ka inh | JMJD2A Tudor | HP1b binding inh | PLK1 PBD inh | BAZ2B inh
O=C(CCCNC(=O)c1ccc(Cl)cc1)NCc1ccc(F)cc1 | -26% | -5 | -11% | -14%[57 µM] | 27µM* | -21%
CN(C)C(=O)Nc1ccccc1CC[N+](=O)[O-] | -18% | 2 | -3% | 20% | -11% | -14%
COCCCNC(=S)N/N=C/c1ccc(OC)cc1 | / | 0 | -10% | 21% | 3% | -3%
O=C1Nc2cccnc2N(C(=O)CCl)c2ccccc21 | -6% | 3 | -4% | 19% | -4% | -9%
COc1ccc(/C=N/NC(=S)SC)cc1OC | -33% | 2 | -27% | 36% | -4% | ?
O=C(COc1ccc(Br)cc1)Nc1cccc2cccnc12 | 26%[59 µM] | / | 67% | 41% | / | 12%
O=c1oc(-c2ccc(O)c(O)c2)cc2cccc(O)c12 | / | -23 | ? | -21% | -5% | /
CCOc1ccc(Nc2cc(C)nc3nc(C)nn23)cc1 | 89µM* | -1 | -12% | 4% | -27% | 0%
COc1ccc(C(=O)NC(=S)NNC(=O)c2ccc3ccccc3n2)cc1 | 13µM* | ? | 50µM* | -23% | -18% | 79µM*
CCOc1ccccc1NC(=O)Cn1c(=O)n(-c2ccc(C)c(C)c2)c(=O)c2oc3ccccc3c21 | 3%[59 µM] | / | -15% | 22% | / | -17%
CS(=O)(=O)Nc1ccc(-c2n[nH]c(=S)n2-c2ccccc2)cc1 | 0.5µM* | / | 5.6µM* | 26% | -18% | -7%
Cc1ccc(NC(=O)COC(=O)c2nn(-c3ccc(Cl)cc3)cc2O)cc1 | / | -6 | -7% | 19% | 0% | /
O=C(Nc1ccc(F)cc1F)C(Cc1ccccc1)N1Cc2ccccc2C1=O (stereo not drawn) | -17%[59 µM] | / | -14% | 3% | / | 1%
OC(COCc1ccc(Cl)cc1)CN1CCN(CC(O)COCc2ccc(Cl)cc2)CC1 (stereo not drawn) | 32%[12.7 µM] | / | -2% | 26% | -4% | 12%
CC1CCCCC1NC(=O)c1ccc(S(=O)(=O)NNC(=O)c2ccncc2)cc1 (stereo not drawn) | / | -6 | 3.5µM* | 27% | ? | 89µM*
O=c1[nH]c(Cc2ccccn2)nc2scc(-c3ccc(Cl)cc3)c12 | 40µM* | -10 | -24% | 43% | -11% | 3%
COC(=O)N/N=C(\C)c1ccc(OC(F)F)cc1 | -12% | 3 | -3%[57.1 µM] | 30% | -8% | -8%
C/C(=N\N1CCN(C2c3ccccc3-c3ccccc32)CC1)c1cccnc1 | 20%[0.501 µM] | 0 | ? | -21% | -7% | ?
CN1/C(=C/c2cc[n+](C)c3ccccc23)C=Cc2ccccc21 | 35µM* | -17 | 28µM* | ? | -17% | 28µM*
